Experimental data from PubChem BioAssay AID504421 (National Center for Advancing Translational Sciences (NCATS), 2011).
This is one part of the list. Active and inactive are the calls of the source. Calls follow the shape of the full dose curve.

target: Dual specificity protein kinase CLK4 (Homo sapiens) (UniProt Q9HAZ1); test: Kinase Inhibition Study on Inhibitors of CDC-like Kinase 4 (Reaction Biology data): SAR round 2; settings: Reaction Biology kinase assay, 10 uM ATP
Excerpt: NIH Molecular Libraries Probe Production Centers Network [MLPCN] NIH Chemical Genomics Center [NCGC] MLPCN Grant: 1R03MH084827-01 Assay Submitter (PI): Tom Misteli NCGC Assay Overview: Alternative splicing of pre-mRNAs plays a major role in the regulation of eukaryotic gene expression. Alternative splicing is now thought to be one of the primary reasons for the complexity of higher organisms leading to an average of three protein isoforms per gene. Aberrant splicing can lead to a number of diseases and is known to play a role in rare genetic diseases such as progeria syndrome. Hutchinson-Gilford Progeria Syndrome (HGPS) is a pediatric premature aging disease caused by a spontaneous mutation in the lamin A/C (LMNA) gene due to a single point mutation in the lamin A gene effecting 1 in 4 million people. To identify both specific splicing modulators of the lamin A gene as well as general splicing modulators, a cell-based HTS assay was developed using a minigene reporter system (AIDs, 1459 & 1487). […] This AID summarizes the characterization of lead compounds in Clk4.
All kinase reactions were performed using 10 uM ATP in the assay. 100% activity was taken from kinase reactions with DMSO alone (the vehicle used for compound stock solutions).

Chain of Dual specificity protein kinase CLK4 (Homo sapiens) (Q9HAZ1 whole entry, looked up, canonical isoform): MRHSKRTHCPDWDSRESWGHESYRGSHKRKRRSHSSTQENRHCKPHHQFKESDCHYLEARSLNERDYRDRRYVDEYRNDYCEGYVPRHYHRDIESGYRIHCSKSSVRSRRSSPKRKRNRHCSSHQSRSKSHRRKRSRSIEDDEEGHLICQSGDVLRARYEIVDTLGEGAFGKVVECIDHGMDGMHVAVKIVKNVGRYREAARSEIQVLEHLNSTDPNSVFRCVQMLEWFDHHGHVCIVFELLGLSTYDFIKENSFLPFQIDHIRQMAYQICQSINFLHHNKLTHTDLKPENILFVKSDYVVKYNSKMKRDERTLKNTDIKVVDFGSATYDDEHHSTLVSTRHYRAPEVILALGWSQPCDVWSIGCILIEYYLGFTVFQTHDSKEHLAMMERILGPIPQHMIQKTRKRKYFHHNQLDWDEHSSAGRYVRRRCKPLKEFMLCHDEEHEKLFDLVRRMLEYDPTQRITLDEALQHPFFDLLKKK

Potency, active:
CC(Nc1ncnc2ccc(-c3ccc4c(c3)OCO4)cc12)c1ccco1 (centres undefined) 7600 nM
c1coc(CCNc2ncnc3ccc(-c4ccc5c(c4)OCO5)cc23)c1 42 nM
CN(Cc1cncn1C)c1ncnc2ccc(-c3ccc4c(c3)OCO4)cc12 507 nM
c1nc(N2CCOCC2)c2cc(-c3ccc4c(c3)OCO4)ccc2n1 135 nM
